High-throughput results from PubChem BioAssay.
D1 antag: blocks dopamine activation of the human D1 receptor; 360,000 compounds, 3.2% hits; P21728; activity change, negative = inhibition, % at 10 µM; HEK293 TREx D1 cells, calcium flux, dopamine EC80; stronger effect = lower value; in the data active means activity change below about -30%
Target sequence (P21728 whole entry, looked up): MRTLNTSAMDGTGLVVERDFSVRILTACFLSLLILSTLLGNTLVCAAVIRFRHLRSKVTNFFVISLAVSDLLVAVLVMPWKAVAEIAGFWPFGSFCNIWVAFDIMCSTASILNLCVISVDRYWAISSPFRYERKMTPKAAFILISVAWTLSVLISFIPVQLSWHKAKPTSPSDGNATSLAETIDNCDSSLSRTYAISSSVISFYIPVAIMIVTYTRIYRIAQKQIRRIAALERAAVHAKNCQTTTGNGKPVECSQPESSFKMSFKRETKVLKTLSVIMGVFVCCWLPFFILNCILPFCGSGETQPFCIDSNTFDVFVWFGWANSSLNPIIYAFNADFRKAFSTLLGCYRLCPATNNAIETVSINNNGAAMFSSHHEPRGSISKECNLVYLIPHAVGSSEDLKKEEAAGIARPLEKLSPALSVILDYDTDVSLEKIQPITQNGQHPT
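Inducible Hek293 Trex D1 cells (tetracycline, overnight, 30 C). Calcium dye 30–90 min RT. Antagonist mode: EC80 dopamine added after 180 s compound read.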
D3 ag: agonists of human D3 dopamine receptor. D3R DiscoveRx beta-arrestin cells, luminescence, 90 min. max activation, %. 410,000 compounds, 0.58% hits. AID 652048; in the data active means max activation above about 30%
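Agonist mode: compounds and dopamine controls were applied to plated cells for 90 min at 37 degrees C after an overnight attachment at 1500 cells/well. Luminescent read-out followed 30 - 60 minutes at room temperature with DiscoveRx detection reagent.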
D1 ag: agonists of human D1 dopamine receptor; 360,000 compounds, 1% hits; HEK293 T-REx D1 cells, calcium flux, agonist mode; activation, % at 2 µM; AID 504660; in the data active means activation above about 30%
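Agonism was scored from calcium flux recorded over 180 s (1 read/s) after pintool compound addition, following a 10-cycle baseline. Cells were inducible force-coupled HEK293 TREx D1, plated overnight at 30 C and loaded with no-wash calcium dye.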
D1 PAM: enhances dopamine response at the human D1 receptor. P21728. HEK293 TREx D1 cells, calcium flux, dopamine EC20 potentiation. potentiation, % at 10 µM. 360,000 compounds, 0.036% hits; in the data active means potentiation above about 30%
D3 antag: antagonists of human D3 dopamine receptor; P35462; D3R cells, DiscoveRx beta-arrestin luminescence, antagonist mode; stronger effect = lower value; max response, negative = inhibition, %; 360,000 compounds, 2.5% hits; AID 652054; in the data active means max response below about -50%; inconclusive means no clear call, values can overlap the other calls
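Cells plated overnight at 1500 cells/well, then exposed to library compounds with dopamine controls for 90 minutes at 37 degrees C. DiscoveRx reagent added for 30–60 minutes at room temperature; luminescence read, quantitative HTS format.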
A number is an active result; n = inactive; u = inconclusive; x = no result given; ! = not active in a repeat. This is a sample that favours compounds with a hit; in the whole collection about 6% have one here.

SMILES	D1 antag	D3 ag	D1 ag	D1 PAM	D3 antag
CCCCCCCCCCCCN1[C@@H](CC(=O)OC)c2cc(F)cc(F)c2S1(=O)=O	x	31	x	x	n
COc1ccc(S(=O)(=O)N2CCC(C(=O)NC(C)c3ccccc3)CC2)cc1 (stereo unspecified)	n	n	n	n	x
Cc1ccc(Cn2c(SCc3cccnc3)nc3c2c(=O)n(C)c(=O)n3C)cc1	n	n	n	n	n
CCN(CC)c1ccc2cc(C(=O)c3cccs3)c(=O)oc2c1	x	n	x	x	n
O=C1CCCCCCCN1Cc1ccccc1	x	n	x	x	n
CCC(C)(C)C1CCC(=NNC(=S)Nc2cccnc2)CC1 (stereo unspecified)	n	n	n	n	-64
COc1cc(-c2cc(-c3ccc(F)cc3)nc(N)c2C#N)ccc1O	-43.7	n	n	n	n
COc1ccc(CNCc2ccncc2)c(OC)c1	n	n	n	n	n
Cc1ccc(OCCn2c(COc3ccc(Cl)cc3)nc3ccccc32)cc1	n	n	47	n	x
COc1cccc2c1[C@@H]1CN(CCCCn3c(=O)[nH]c4c(sc5ncc(-c6ccccc6)nc54)c3=O)C[C@@H]1CO2	n	n	n	n	-99
Cc1sc2ccccc2[n+]1CCC(C)S(=O)(=O)[O-] (stereo unspecified)	n	n	n	n	-67
COc1cc(NC(=O)OCc2ccccc2)c2ncccc2c1	x	34.4	x	x	n
CCCSc1nsc(NC(=O)CC)n1	n	n	n	n	n
CSc1cc(C)c(OCC(=O)Nc2ccc(NC(C)=O)cc2)c(C)c1	n	n	n	n	-52
Cc1cc(/C=N/NC(=O)c2cccs2)c(C)n1-c1ccccc1	-39	n	n	n	n
CCN(CC)CCNCC(O)(c1ccc(Cl)cc1)c1ccc(Cl)cc1	n	n	32.3	n	-60.3
Cc1noc(C)c1NC(=O)N(C)C[C@H]1Oc2c(NC(=O)Nc3ccc4c(c3)OCO4)cccc2C(=O)N([C@H](C)CO)C[C@@H]1C	x	n	x	x	n
COc1cccc(NC(=O)c2oc3ccc(S(=O)(=O)N(C)C4CCCCC4)cc3c2C)c1	n	n	n	n	x
CC(Oc1ccc(-c2ccccc2)cc1)C(=O)N/N=C/c1cccnc1 (stereo unspecified)	-35.8	n	n	n	n
O=C(Nc1ccc2oc(-c3cccc4c(Br)cccc34)nc2c1)c1ccc(Br)cc1	n	n	n	n	x
CCOc1ccc(S(=O)(=O)N(C(=O)c2ccncc2)c2ccc3oc(C)c(C(=O)OC)c3c2)cc1	-46	n	n	n	x
CCCCc1ccc(NC(=O)CSc2nnc3[nH]c(=O)cc(C)n23)cc1	x	n	n	n	x
CCCN(CCO)Cc1ccc(Br)cc1	n	n	n	n	n
CC(C)CN1C(=O)c2ccccc2C1(O)Cc1ccccc1 (stereo unspecified)	-37	n	n	n	n
CC(C)(C)OC(=O)Cc1nnc(CNC(=O)c2ccccc2)s1	n	x	n	n	x
SMILES	D1 antag	D3 ag	D1 ag	D1 PAM	D3 antag
CCc1ccc(CNC(=O)CSCc2cnn(-c3ccccc3)c2-n2cccc2)cc1	n	n	n	n	x
COc1ccc(NC(=O)C2CCN(C(=O)Nc3ccccc3)CC2)cc1S(=O)(=O)N(C)C	n	n	n	n	-67
Nc1cc(N)nc(CS)n1	-54	n	n	n	n
COCCC(=O)N1CCCC(C(=O)c2ccccc2SC)C1 (stereo unspecified)	x	n	x	x	-59
N#C/C(C(=O)N1CCOCC1)=C1/SC(Cc2ccccc2)C(=O)N1c1ccccc1 (stereo unspecified)	n	n	n	n	-51
O=C(Cc1c[nH]c2ccccc12)N1CCN(S(=O)(=O)c2ccc(Cl)cc2)CC1	-36	n	n	n	n
O=C1CN(S(=O)(=O)c2c(F)cccc2F)CCN1S(=O)(=O)c1ccc2c(c1)OCCO2	n	x	n	n	x
O=C(Nc1ccc(F)c(Cl)c1)Nc1c[nH]c(=O)[nH]c1=O	n	n	n	n	x
CC1CCCN(C(=O)COC(=O)/C=C/c2ccc(C(F)(F)F)cc2)C1 (stereo unspecified)	-47	n	n	n	n
O=C1C2CCCCN2C(=O)N1CCCCN1CCN(c2cccc(Br)c2)CC1 (stereo unspecified)	n	n	n	n	-80.1
CC(=O)Nc1ccc(S(=O)(=O)Oc2ccc(C(=S)N3CCC(O)CC3)cc2)cc1	n	n	n	n	n
CCOC(=O)[C@]12CCCC=C1N(Cc1ccccc1)C(=O)[C@H](CC(=O)NCCc1ccccc1OC)C2	x	n	x	x	n
CCCCN(CC)S(=O)(=O)c1ccc(C(=O)Nc2nnc(-c3cccs3)o2)cc1	n	n	40	n	-57
CCOC(=O)c1c(-c2cccs2)csc1NC(=O)CCCC(=O)O	n	44	n	n	n
COc1cc(C(=O)N2CCCC(c3cc(C(=O)NCc4ccc(F)cc4)no3)C2)cc(OC)c1C (stereo unspecified)	x	n	x	x	n
O=C(CC1S/C(=N/N=C/c2ccco2)NC1=O)Nc1cccc(Cl)c1Cl (stereo unspecified)	n	n	n	n	-61
CCCC(=O)OCCNc1cc(SCc2ccco2)c2nonc2c1[N+](=O)[O-]	n	n	n	n	n
COc1cc(Cn2c3ccc(NC(=O)CCc4ccc(O)cc4)cc3c(=O)n2C)ccc1F	x	n	x	x	n
CCOC(=O)CN(C(=O)CSc1nnc(CNc2ccc(F)cc2)o1)c1ccccc1	n	n	n	n	-80
C=CCN1C[C@H](C(=O)N(CCCN(C)C)C(=O)NCC)C[C@@H]2c3cccc4[nH]cc(c34)C[C@H]21	x	67	x	x	x
CCn1c(SCC(=O)N(C)c2ccccc2)nc2c([nH]c3ccccc32)c1=O	-37	n	n	n	n
COc1ccccc1CNC(=O)Cc1ccccc1	n	n	n	n	n
Cc1cccc(Nc2nnc(-c3ccc(C)c(S(=O)(=O)NCC4CCCO4)c3)c3ccccc23)c1 (stereo unspecified)	n	n	n	n	x
CCOc1ccccc1NC(=O)c1nc2nc(C)cc(C(F)F)n2n1	n	n	n	n	x
Cc1ccc(C)n1-c1nn(S(=O)(=O)c2ccccc2)c2cccc(F)c12	n	n	n	n	n
CCOC(=O)/C(=N/Nc1ccccc1)N1CCCc2ccccc21	n	n	n	n	n
COCCCn1c(=O)c2sccc2n2c(CCCC(=O)NCc3ccc(OC)cc3)nnc12	-31.4	n	n	n	n
CCCCn1nnnc1C(c1cccc2ccccc12)N1CCN(C/C=C/c2ccccc2)CC1 (stereo unspecified)	x	n	x	x	-107
CCc1ccc(NC(=O)c2cc3nc(-c4ccc(C)cc4)cc(C(F)(F)F)n3n2)cc1	n	n	n	n	x
Cc1cccc(S(=O)(=O)c2cn(C)c3cc(N4CCN(c5ccccc5)CC4)c(F)cc3c2=O)c1	n	n	n	n	x
